Test results reported in paper PMC9838217, “Structure of SALL4 zinc finger domain reveals link between AT-rich DNA binding and Okihiro syndrome”.
Residue numbers refer to the chain shown, from its start.

Experiments:
Experiment in all cases: HT-SELEX; high values mean tight binding
Conditions in all cases: protein: recombinant; vector His6-GST; dsDNA, one strand shown
[1] = target: T1, SALL4 ZFC4 WT (HT-SELEX) (Mus musculus, UniProt Q8BX22 870-940)
T1 sequence: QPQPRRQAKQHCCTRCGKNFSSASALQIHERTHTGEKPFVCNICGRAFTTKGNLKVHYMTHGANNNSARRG
Summary of the method: (§1)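 DNA from a random library (1.5 µg in the first cycle, 200 ng afterwards) was incubated with purified recombinant mouse SALL4 zinc finger cluster 4, residues 870–940 (1 µg), for 10 min at room temperature in 100 µl buffer: 10 mM Tris–HCl pH 7.5, 50 mM NaCl, poly(dI-dC), DTT. Bound complexes were pulled down on Ni2+ beads, washed and PCR-amplified, and the selection was repeated for up to 6 cycles in triplicate. MiSeq reads were scanned for 6-mers, and binding signal is each canonical k-mer's read fraction as fold change over the initial random library.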

[2] = target: T2, SALL4 ZFC4 R900W (HT-SELEX) (Mus musculus, UniProt Q8BX22 870-940, R900W)
T2 sequence: T1 sequence with R31W
Summary of the method: as §1

[3] = target: T3, SALL4 ZFC4 G921D (HT-SELEX) (Mus musculus, UniProt Q8BX22 870-940, G921D)
T3 sequence: T1 sequence with G52D
Summary of the method: as §1

Sequence	binding signal [1]	binding signal [2]	binding signal [3]
GTAAGA	1.45 ± 0.0375 fold-change vs cycle 0	1.6 ± 0.0704 fold-change vs cycle 0	1.42 ± 0.0981 fold-change vs cycle 0
ATCCAG	0.851 ± 0.0326 fold-change vs cycle 0	0.955 ± 0.027 fold-change vs cycle 0	0.988 ± 0.0337 fold-change vs cycle 0
GCTACA	0.6 ± 0.0288 fold-change vs cycle 0	0.67 ± 0.0106 fold-change vs cycle 0	0.752 ± 0.0182 fold-change vs cycle 0
CGATCA	0.683 ± 0.0475 fold-change vs cycle 0	0.7718 ± 0.00739 fold-change vs cycle 0	0.896 ± 0.0609 fold-change vs cycle 0
CATTCC	0.85 ± 0.0367 fold-change vs cycle 0	0.949 ± 0.0747 fold-change vs cycle 0	0.981 ± 0.031 fold-change vs cycle 0
ACAAAA	1.6 ± 0.0623 fold-change vs cycle 0	1.61 ± 0.0945 fold-change vs cycle 0	1.5 ± 0.125 fold-change vs cycle 0
GTGGTA	0.757 ± 0.0708 fold-change vs cycle 0	0.849 ± 0.0366 fold-change vs cycle 0	0.874 ± 0.0298 fold-change vs cycle 0
CAAATC	1.1 ± 0.0172 fold-change vs cycle 0	1.18 ± 0.0162 fold-change vs cycle 0	1.21 ± 0.0283 fold-change vs cycle 0
GGGACA	0.383 ± 0.0239 fold-change vs cycle 0	0.458 ± 0.0236 fold-change vs cycle 0	0.564 ± 0.0569 fold-change vs cycle 0
CTACAG	0.79 ± 0.0207 fold-change vs cycle 0	0.894 ± 0.0405 fold-change vs cycle 0	0.94 ± 0.015 fold-change vs cycle 0
ATTTAG	1.79 ± 0.0993 fold-change vs cycle 0	1.83 ± 0.0928 fold-change vs cycle 0	1.64 ± 0.15 fold-change vs cycle 0
ATACTG	1.31 ± 0.0361 fold-change vs cycle 0	1.4 ± 0.0644 fold-change vs cycle 0	1.36 ± 0.0801 fold-change vs cycle 0
GAACCC	0.462 ± 0.0176 fold-change vs cycle 0	0.565 ± 0.0113 fold-change vs cycle 0	0.668 ± 0.0409 fold-change vs cycle 0
CATGTC	0.763 ± 0.0529 fold-change vs cycle 0	0.908 ± 0.0423 fold-change vs cycle 0	0.939 ± 0.0158 fold-change vs cycle 0
ATTGTC	1.14 ± 0.0493 fold-change vs cycle 0	1.21 ± 0.0499 fold-change vs cycle 0	1.24 ± 0.0435 fold-change vs cycle 0
CACAGG	0.432 ± 0.00836 fold-change vs cycle 0	0.527 ± 0.0297 fold-change vs cycle 0	0.624 ± 0.0533 fold-change vs cycle 0
TAATAA	5.02 ± 0.619 fold-change vs cycle 0	2.78 ± 0.312 fold-change vs cycle 0	2.32 ± 0.357 fold-change vs cycle 0
CTGCTA	0.699 ± 0.028 fold-change vs cycle 0	0.757 ± 0.0335 fold-change vs cycle 0	0.816 ± 0.0523 fold-change vs cycle 0
CCGTAA	0.687 ± 0.0267 fold-change vs cycle 0	0.78 ± 0.0395 fold-change vs cycle 0	0.825 ± 0.0254 fold-change vs cycle 0
CCATTA	1.33 ± 0.0471 fold-change vs cycle 0	1.4 ± 0.0728 fold-change vs cycle 0	1.32 ± 0.097 fold-change vs cycle 0
TCGTCA	0.675 ± 0.0174 fold-change vs cycle 0	0.765 ± 0.0313 fold-change vs cycle 0	0.852 ± 0.012 fold-change vs cycle 0
AAACAA	1.75 ± 0.117 fold-change vs cycle 0	1.82 ± 0.0942 fold-change vs cycle 0	1.66 ± 0.151 fold-change vs cycle 0
AGGTAG	0.817 ± 0.0419 fold-change vs cycle 0	0.986 ± 0.0401 fold-change vs cycle 0	0.998 ± 0.0166 fold-change vs cycle 0
GCGAAA	0.363 ± 0.0241 fold-change vs cycle 0	0.395 ± 0.00888 fold-change vs cycle 0	0.534 ± 0.0715 fold-change vs cycle 0
AAGATA	2.25 ± 0.105 fold-change vs cycle 0	2.22 ± 0.148 fold-change vs cycle 0	1.9 ± 0.223 fold-change vs cycle 0
ATAACA	2.52 ± 0.194 fold-change vs cycle 0	2.06 ± 0.122 fold-change vs cycle 0	1.83 ± 0.192 fold-change vs cycle 0
CATACA	1.36 ± 0.0385 fold-change vs cycle 0	1.37 ± 0.0315 fold-change vs cycle 0	1.32 ± 0.0664 fold-change vs cycle 0
CGGATA	0.674 ± 0.0155 fold-change vs cycle 0	0.747 ± 0.0235 fold-change vs cycle 0	0.823 ± 0.043 fold-change vs cycle 0
CTGGAA	0.772 ± 0.02 fold-change vs cycle 0	0.891 ± 0.0485 fold-change vs cycle 0	0.926 ± 0.0429 fold-change vs cycle 0
ACAGAG	0.763 ± 0.0507 fold-change vs cycle 0	0.916 ± 0.013 fold-change vs cycle 0	0.96 ± 0.0385 fold-change vs cycle 0
